From PubChem
Rab9 promoter act: activates the Rab9 promoter | Huh7 Rab9 promoter-luciferase reporter, luminescence, 24 h | Potency, µM (top dose mostly 9.22 µM), most hits filed as activators | 320,000 tested, 2.8% active | AID 485297; further: nearly all actives have a fitted effect of over 60% in size
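Stable Rab9-luc Huh7, 1500 cells/well, 2 h settle; cmpd in DMSO, 24 h, 37 °C/5% CO2; luciferase reagent 10 min RT; luminescence.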
FLuc counter: inhibits or activates purified firefly luciferase, miR-21 counter-screen. 360,000 tested, 6.9% active. AID 588342. P08659. Potency, µM (series often up to 57.5 µM), usual class: inhibitors. purified FLuc, Km substrates, luminescence inhibition; further: nearly all actives have a fitted effect of over 55% in size
Target sequence (P08659 whole entry, looked up): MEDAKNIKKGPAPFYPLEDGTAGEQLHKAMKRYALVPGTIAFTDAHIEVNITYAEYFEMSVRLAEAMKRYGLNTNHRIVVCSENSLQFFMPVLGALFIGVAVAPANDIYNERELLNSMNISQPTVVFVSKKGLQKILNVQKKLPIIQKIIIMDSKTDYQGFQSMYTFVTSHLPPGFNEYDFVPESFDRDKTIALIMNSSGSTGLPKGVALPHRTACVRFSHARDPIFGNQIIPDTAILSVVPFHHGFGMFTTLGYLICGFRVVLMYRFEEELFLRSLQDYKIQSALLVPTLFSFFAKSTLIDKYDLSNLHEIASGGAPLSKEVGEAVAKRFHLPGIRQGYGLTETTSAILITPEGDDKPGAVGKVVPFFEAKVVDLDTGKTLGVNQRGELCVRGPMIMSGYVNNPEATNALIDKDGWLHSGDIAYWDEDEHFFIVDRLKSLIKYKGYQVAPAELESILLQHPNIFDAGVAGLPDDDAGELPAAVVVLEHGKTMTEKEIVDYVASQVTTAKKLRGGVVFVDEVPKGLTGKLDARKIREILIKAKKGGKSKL
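Purified P. pyralis luciferase (10nM final) with 10uM D-luciferin and 10uM ATP (Km levels) in 50mM Tris acetate pH 7.5, 10mM Mg acetate, 0.01% Tween-20, 0.05% BSA; qHTS 6-point titration, ~60 µM downward; luminescence read.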
ELG1 repair inh: ELG1-dependent DNA repair inhibition; HEK293T ELG1-luciferase reporter, luminescence, 16 h; DNA damage induced by 5-fluorouridine; Potency, µM (series often up to 46.1 µM), usual class: inhibitors; 330,000 tested, 2.3% active; AID 504467; further: nearly all actives have a fitted effect of over 55% in size
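HEK293T cells expressing luciferase-tagged ELG1 (2,000/well) received 5-Fluorouridine plus compound or DMSO for 16 hr at 37 °C. Luciferase was read by ONE-Glo luminescence after 30 min at room temperature.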
NPC1 prom act: NPC1 promoter activation. Huh7 NPC1 promoter luciferase reporter, 24 h. Potency, µM (titrated, usually from 9.22 µM), actives largely listed as activators. 320,000 tested, 2.4% active. AID 485313; further: nearly all actives have a fitted effect of over 60% in size
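Luminescence read-out of NPC1 promoter-driven luciferase in stably transfected Huh7 cells; compounds delivered in DMSO and left 24 h at 37C, 5% CO2, qHTS titration format.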
SMN2 splice enh: increases expression of the SMN2 splice variant; Potency, µM (series often up to 46.1 µM), usual class: activators; 210,000 tested, 2.8% active; HEK293 SMN2-luciferase splicing reporter, luminescence, 30-36 h; further: nearly all actives have a fitted effect of over 55% in size
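HEK293 cells carry an SMN2 […]–luciferase reporter in which exon 7 inclusion puts luciferase in frame. Cells were plated 10-12 h before compound addition, then incubated 30-36 h at 37C. ONE-Glo luminescence was read; sodium butyrate at 4.5 mM final served as control.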
ELG1 genotox: induces genotoxicity in HEK293T cells with luciferase-tagged ELG1; HEK293T ELG1-luciferase reporter, luminescence, 16 h; Potency, µM (titrated, usually from 46 µM), actives largely listed as activators; 330,000 tested, 1.3% active; AID 504466; further: nearly all actives have a fitted effect of over 60% in size
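HEK293T cells expressing luciferase-tagged ELG1 were treated with compound or DMSO for 16 hr at 37°C. Luciferase activity was then read after 30 min with ONE-Glo at room temperature; rising signal flags genetic stress.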
Hits are given with their value; n = inactive; u = inconclusive; x = no result given; [ ] = another dose, or the depositor's remark. Rows were chosen to be rich in hits. Some 9.2% of all compounds tested hit in one or more screens of this group. The call rests on the fitted dose curve; in most records, active means well fitted curve in the direction sought with a large enough effect; inconclusive means small, poorly fitted or top-dose-only effect, or another doubt; inactive means no such curve, though single readings can be large; an effect the other way counts as inactive or inconclusive.

SMILES | Rab9 promoter act | FLuc counter | ELG1 repair inh | NPC1 prom act | SMN2 splice enh | ELG1 genotox
Cc1ccccc1OCCN1C(=O)C(=O)c2cccc(C)c21 | n | n | n | n | n | n
Cc1c(C(=O)Nc2nc3ccccc3[nH]2)oc2ccc(Br)cc12 | u | 7.57µM | u | n | x | u
COc1cccc(NC(=O)/C=C/c2ccccc2[N+](=O)[O-])c1 | 3.98µM | 5.36µM | u | u | 3.16µM | u
Cc1cc(NC(=O)CN2C(=O)NC(CC(C)C)C2=O)ccc1Br (stereo not given) | n | n | n | n | x | n
CC1CCCC(C)N1C(=O)Cn1cc(C#N)c2ccccc21 (stereo not given) | n | n | n | n | x | n
COc1ccc(CNC(=O)C(CC(C)C)NS(=O)(=O)c2ccc3c(c2)CCN3C(C)=O)cc1 (stereo not given) | x | n | x | x | n | x
Nc1ncnc2c1ncn2[C@@H]1O[C@H](COP(=O)(O)O)[C@@H](O)[C@@H]1O | x | x | x | x | n | x
CC1CCN(S(=O)(=O)c2ccc3c(c2)N(CC(=O)NCCN(C)C)C(=O)CS3)CC1 | x | n | x | x | n | x
O=C(c1cccs1)c1cn(CCOc2ccc(F)cc2)c2ccccc12 | x | n | x | x | n | x
Cc1ccccc1Cn1nnc(-c2ccc3c(c2)OCO3)n1 | u | 15µM | u | n | 4µM | n
Cc1cc(Cl)ccc1Oc1nccc(N(C)C)c1C#N | n | n | n | n | n | n
O=C(NCCc1ccc(Cl)cc1)c1cnc2n(c1=O)CCS2 | u | u | u | n | u | u
Cc1ccc(/C=N/NC(=O)CSc2nnc(-c3ccc(Cl)cc3)n2-c2ccccc2)o1 | n | n | u | n | x | n
O=C(NCc1cccnc1)C(=O)C1C(=O)Nc2ccccc21 (stereo not given) | n | n | n | n | x | n
CCc1ccc(NC(=O)CSc2nc3ccccc3nc2Cc2ccccc2OC)cc1 | x | n | x | x | x | x
CC(C)(C)c1ccc(OCc2ccc(C(=O)NCc3cccnc3)o2)cc1 | 1.3µM | 17µM | u | 2.8µM | u | u
Cc1ccc2nc(SCC(=O)NCc3ccc4c(c3)OCO4)nc(=O)n2c1 | n | n | n | n | x | n
CN(CC(=O)Nc1ccc(N2CCOCC2)cc1)C(=O)c1cc(F)c(F)cc1Cl | n | n | n | n | x | n
COCCn1c(SCC(=O)c2[nH]c(C)c(C(C)=O)c2C)nc2ccccc21 | n | n | 25.9µM | n | n | n
CC(=Nc1ccc(C)cc1)c1sc2ccccc2c1O | 0.89µM | 0.43µM | u | 1.8µM | 0.63µM | 0.73µM
O=C1CC(c2ccc3c(c2)OCCO3)Oc2ccccc21 (stereo not given) | 2.82µM | 21.3µM | u | 3.16µM | x | u
CC(C)N(Cc1ccccc1)C(=O)Cn1ncc2c3ccccc3n(Cc3ccccc3)c2c1=O | x | n | x | x | n | x
CC1(C)CCc2cc(-c3ccnc(=S)[nH]3)ccc2O1 | 0.63µM | 11µM | u | 0.45µM | x | 1.5µM
COc1ccccc1CCC(=O)Nc1ncc(C)s1 | n[1.84 µM] | n | u | n | x | n
CCCc1nc(SCC(=O)N2CCOCC2)c2c(C)c(C)sc2n1 | n | n | u | n | x | n
SMILES | Rab9 promoter act | FLuc counter | ELG1 repair inh | NPC1 prom act | SMN2 splice enh | ELG1 genotox
CC1=[N+](C)N(c2ccccc2)C(=O)C1N=C/C=C/c1ccccc1 (stereo not given) | n | 15µM | n | n | x | n
CCc1nn2cc(-c3ccccc3)nc2s1 | 0.13µM | 0.48µM | u | 0.11µM | 1.4µM | x
O=C(/C=C/c1ccccc1)NC1CCSC1=O (stereo not given) | n | u | u | n | 15.8µM | n
O=c1[nH][nH]cc1C=Nc1ccccc1O | n | n | n | n | u | n
COc1ccccc1C(=O)NNC(=O)c1cccc(C)c1 | u | 12µM | u | u | x | u
Cc1cccc(C(=O)OCC(=O)N2CCCCCC2)c1 | u | 19µM | u | u | x | u
Cc1cc(C(=O)CSc2nnnn2-c2ccccc2)c(C)n1-c1ccc2c(c1)OCO2 | n | n | n | n | n | n
Cc1ccc(NC(=O)COC(=O)C2CCC2)cc1S(=O)(=O)N1CCCCC1 | n | n | n | n | x | n
Cc1ccccc1OCC(=O)Nc1cc(-c2cccc(Br)c2)nn1-c1ccccc1 | x | n | x | x | x | x
O=c1[nH]c(CCl)nc2cc(-c3ccc(F)cc3)sc12 | n | 0.301µM | u | n | x | u
CN1/C(=C/C(=O)c2cccs2)Sc2ccccc21 | n | 1.2µM | u | n | 7.94µM | 1.3µM
COc1cccc(/C=N/Nc2c(Cl)cncc2Cl)c1O | n | 9.5µM | u | u | x | n
COc1cccc(CC(=O)Nc2ccc(-c3nc4ccccc4s3)cc2)c1 | x | 6µM | x | x | x | x
COc1ccc(S(=O)(=O)Nc2cc(Sc3ncn[nH]3)c(O)c3ccccc23)cc1 | n | u | 23µM | n | n | n
Cc1c(/N=C(\[O-])Nc2ccc(Br)cc2)sn[n+]1C | 0.1µM | 1.1µM | u | 0.28µM | x | 0.37µM
Clc1ccccc1OCc1nn2c(-c3ccncc3)nnc2s1 | n | n | n | n | n | n
CCC(C)c1ccccc1N1CC(C(=O)Nc2ccc(S(=O)(=O)N3CCOCC3)cc2)CC1=O (stereo not given) | n | n | n | n | x | n
O=C(N/N=C/c1ccccc1[N+](=O)[O-])C(=O)N1CCCC1 | n | n | u | n | x | n
CCN(CC)S(=O)(=O)c1cc(NC(=O)C2Cc3ccccc3C(=O)O2)ccc1C (stereo not given) | u | 16.9µM | u | u | x | n
NC(=O)N/N=C/c1ccccc1OC(=O)c1ccccc1Br | n | 27µM | n | n | n | n
COc1ccc(O)c(CN2CCN(CCCc3ccccc3)C(CCO)C2)c1 (stereo not given) | n | n | n | n | x | n
Cc1ccc(F)c([C@H]2C3C=CCC(c4ccccc4)C3C(=O)N2Cc2ccccc2)c1 (stereo not given in full) | n | n | n | n | x | n
Cc1ccnc(NC(=O)c2cccc(OC(F)F)c2)n1 | n | u | u | n | x | n
Cc1c(C(=O)NNC(=O)c2csc(N3CCOCC3)n2)oc2ccccc12 | n | 27µM | n | n | x | n
COc1ccc2c(c1)CC/C(=C\c1ccc(OC)c(Cn3nc(C)cc3C)c1)C2=O | n | u | u | n | n | n
